# Hit rate of the full screen: of about 330,000 compounds, about 4,900 (1.5%) were called active.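 The calls were made as follows: active = inhibition above the mean inhibition across the screen plus 3 SD (cut at about 25% in these data); inactive = the rest.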 Shown is part of a subset that was picked to be rich in actives.
# Target: Platelet-activating factor acetylhydrolase (Homo sapiens) (UniProt Q13093)
# Assay: inhibition of plasma PAF acetylhydrolase – biochemical, fluorescence polarization, human, primary screen (AID 463082);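 also: inhibitors block binding of the rhodamine activity-based probe so polarization drops; 0% = enzyme with DMSO and 100% = wells lacking pPAFAH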
# Conditions: recombinant pPAFAH, FP-rhodamine probe fluorescence polarization; at 3.39 µM; active compounds read high
# Sequence of Platelet-activating factor acetylhydrolase (Homo sapiens) (Q13093 whole entry, looked up): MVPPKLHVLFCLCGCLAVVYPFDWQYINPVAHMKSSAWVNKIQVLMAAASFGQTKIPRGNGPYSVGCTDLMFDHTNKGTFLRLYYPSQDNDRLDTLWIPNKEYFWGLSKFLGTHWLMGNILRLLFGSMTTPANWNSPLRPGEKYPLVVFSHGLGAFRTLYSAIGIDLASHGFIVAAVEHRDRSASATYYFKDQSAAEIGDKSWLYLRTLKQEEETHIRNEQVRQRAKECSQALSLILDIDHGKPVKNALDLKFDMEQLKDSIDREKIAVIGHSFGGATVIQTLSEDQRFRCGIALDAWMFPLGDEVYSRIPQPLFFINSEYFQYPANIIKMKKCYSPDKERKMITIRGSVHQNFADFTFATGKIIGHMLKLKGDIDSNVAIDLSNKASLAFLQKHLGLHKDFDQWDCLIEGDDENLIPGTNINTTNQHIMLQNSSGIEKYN
row,SMILES,inhibition
1,Cc1cc(C)cc(OCC(=O)Nc2ccc(N3CCOCC3)cc2N2CCOCC2)c1,4.92% (inactive)
2,Cc1ccc(C)c(NS(=O)(=O)c2ccc(OCC(=O)NCc3cccnc3)cc2)c1,26.4% (active)
3,COc1ccccc1NC(=O)CCSc1nnc(-c2ccc(O)cc2)o1,-1.64% (inactive)
4,CS(=O)(=O)N1CCCC(C(=O)Nc2ccccc2C(F)(F)F)C1 (configuration not stated),-1.76% (inactive)
5,O=c1cc(CN2CCN(S(=O)(=O)/C=C/c3ccccc3)CC2)c2ccc(O)cc2o1,2.78% (inactive)
6,CCC(=C/c1sc2ccc3ccccc3c2[n+]1C)/C=C1\Sc2ccc3ccccc3c2N1C,32.4% (active)
7,COc1cc(CN2CCC(C(N)=O)CC2)ccc1OCc1ccccc1,0.32% (inactive)
8,CCOc1ccc(OCC)c(-c2c(=O)n(OCc3ccc(Cl)cc3)c3ccccc3[n+]2[O-])c1,5.98% (inactive)
9,CC1=CC=CC2=N/C(=N\S(=O)(=O)c3ccc(F)cc3F)c3ccccc3CN12,1.76% (inactive)
10,NC(=O)c1c(NC(=O)CSc2nnc(-c3ccco3)n2N)sc2c1CCCC2,24.9% (active)
11,Cc1onc(C(=O)NN)c1-c1csc(COc2ccccc2)n1,-3.91% (inactive)
12,CCCCNC(=O)C(C)N(CCN(C)C)C(=O)CCCN1C(=O)NC(c2ccc(Cl)cc2)C(C(=O)OCc2ccccc2)=C1C (configuration not stated),8.55% (inactive)
13,S=C(NCC1CCCO1)N1CCN(c2ccc(Cl)c(Cl)c2)CC1 (configuration not stated),14.9% (inactive)
14,CCCN1CC=C2C(C#N)=C(N)C(C#N)(C#N)C(c3cc(OC)ccc3OC)C2C1 (configuration not stated),0.59% (inactive)
15,Cc1ccccc1-n1c(SCC(=O)Nc2cccc3ccccc23)nc(O)cc1=O,45.7% (active)
16,COc1ccc(OCC(=O)NCCc2ccc(S(N)(=O)=O)cc2)cc1,-2.47% (inactive)
17,COCCN1C(=O)C(=O)/C(=C(/O)c2ccc(S(=O)(=O)N3CCOCC3)cc2)C1c1ccc(OC)c(OC)c1 (configuration not stated),0.25% (inactive)
18,Cc1cc(O)c(Sc2ccccc2)c(=O)o1,3.25% (inactive)
19,C/C=C(/C)C(=O)O[C@@H]1c2cc3c(c4c2[C@@]2(CO4)C(=O)C(OC)=C(OC)C=C2C[C@@H](C)[C@H]1C)OCO3,-0.41% (inactive)
20,CCOC(=O)c1nc(Nc2ccc(C(=O)OC)cc2)c2ccccc2n1,-0.04% (inactive)
21,COc1cc(C(=O)Nc2oc(-c3ccccc3)c(-c3ccccc3)c2C#N)cc(OC)c1OC,4.29% (inactive)
22,CCN(CCCNC(=O)CCn1c(=O)[nH]c2ccsc2c1=O)c1ccccc1,4.5% (inactive)
23,COCC(C)NC(=O)c1ccc(-n2nc(C(F)(F)F)cc2-c2cccs2)cc1 (configuration not stated),35.9% (active)
24,COc1cc(C(=O)NCC(=O)NCCSc2ccc(Br)cc2)cc(OC)c1OC,2.53% (inactive)
25,C=CCC[C@H](Cc1ccc(F)cc1)C(=O)OC[C@@H](NC(=O)[C@@H](CC=C)CC(=O)N[C@H](CO)Cc1ccccc1)C(C)(C)C,4.14% (inactive)
26,O=C(CO/N=C/c1ccccc1O)NNC(=O)c1ccccc1Cl,0.6% (inactive)
27,O=C(NCCCO)/C(=C\C=C\c1ccccc1)NC(=O)c1ccccc1Cl,5.51% (inactive)
